Screening results: PubChem, Broad Institute
This is a sample that favours compounds with a hit; in the whole collection about 1.8% have one here.
INS-1E GSIS act: GLuc luminescence reporter in INS-1E cells, primary screen for activators of glucose-dependent secretion of insulin. actives 0.61% (n = 370,000). AID 743287, 2014. INS-1E GLuc reporter insulin secretion, 2-3 h. activation, % at 16.6 µM;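 active = lowest replicate activation of at least 40%, so every replicate reaches that level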;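 also: 0% = median of neutral control wells and 100% = median of IBMX positive control wells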
CFTR F508del cor: F508del CFTR correction, initial screen, CFBE line, single point | CFBE cells, YFP halide quenching; stimulated with forskolin plus potentiator P3; % fluorescence drop versus neutral controls | activity (quench increase), % at 7.58 µM | actives 0.36% (n = 350,000) | AID 720511, 2013;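 active = mean added fluorescence quench of at least 8% versus neutral control, with both replicates also reaching 8%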;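 also: cells transiently co-express mutant CFTR-F508del with the halide-sensitive YFP; corrector assay measuring rescue of mutant channel to the surface after 24 h compound exposure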
LGR2 antag: inhibitors of bursicon-induced LGR2 CRE-luciferase signal, primary screen, cell-based, HEK293, CRE-luciferase reporter, bursicon stimulation | actives 0.35% (n = 380,000) | Drosophila bursicon receptor LGR2 (rickets) | inhibition, % at 9.99 µM | bursicon-stimulated, 4 h;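 active = drop in luminescence signal, shown as inhibition above about 50% in the replicate tests, limit read from the data, passing the limit was not always enough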;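 also: agonist challenge used bursicon conditioned medium at about half maximal strength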
EWS-Fli block: EWS/Fli-driven NR0B1 reporter inhibitors, primary screen, A673 cells, NR0B1 luciferase, luminescence, MLPCN library. viability-normalised. inhibition, % at 12.6 µM. actives 0.67% (n = 350,000). AID 651661, 2012;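 active = mean inhibition of at least 50% after viability correction, with every replicate also passing that limit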;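 also: firefly luciferase signal divided by Alamar Blue viability fluorescence both relative to DMSO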
RAD52 inh: RAD52 DNA annealing inhibitors, primary screen, biochemical, FRET, single point, set 2; DNA repair protein RAD52 homolog (Homo sapiens), P43351; recombinant RAD52 DNA annealing, FRET fluorescence; inhibition, % at 18.7 µM; actives 0.46% (n = 360,000); AID 651710, 2012;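 active = every replicate showing at least 50% inhibition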
Target sequence (P43351 whole entry, looked up): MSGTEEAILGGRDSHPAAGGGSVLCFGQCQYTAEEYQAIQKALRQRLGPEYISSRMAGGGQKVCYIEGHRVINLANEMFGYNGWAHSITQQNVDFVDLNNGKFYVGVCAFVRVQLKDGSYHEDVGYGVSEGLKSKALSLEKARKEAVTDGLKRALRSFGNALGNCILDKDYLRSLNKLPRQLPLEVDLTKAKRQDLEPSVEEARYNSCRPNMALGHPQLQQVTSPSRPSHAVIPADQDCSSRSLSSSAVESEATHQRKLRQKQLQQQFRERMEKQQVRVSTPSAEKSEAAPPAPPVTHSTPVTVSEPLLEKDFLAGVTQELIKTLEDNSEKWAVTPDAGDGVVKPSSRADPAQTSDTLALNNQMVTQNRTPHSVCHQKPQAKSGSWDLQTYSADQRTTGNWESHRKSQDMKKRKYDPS
RAD54 branch: inhibitors of human RAD54 branch migration, primary screen, biochemical, fluorescence, single point; DNA repair and recombination protein RAD54-like (Homo sapiens), Q92698; AID 602329, 2012; inhibition, % at 10.4 µM; RAD54 Holliday junction branch migration, FAM/BHQ fluorescence; actives 0.14% (n = 360,000);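 active = mean normalized replicate activity at least 40 and at least half of replicates scoring 40 or more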;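 also: 0% = median of neutral control wells and 100% = median of positive control wells; inhibitors cause a drop in the FAM fluorescence signal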
The depositor's hits bear a star; ? = inconclusive; nt = no result given.

SMILES	INS-1E GSIS act	CFTR F508del cor	LGR2 antag	EWS-Fli block	RAD52 inh	RAD54 branch
COc1ccc(CN(C)C[C@@H]2Oc3ccc(NC(=O)Nc4ccc5c(c4)OCO5)cc3C(=O)N([C@H](C)CO)C[C@H]2C)cc1	6.5	-3.2	6.3	4.3	0.7	66.8*
COC(=O)/C(=C\Nc1ccc(Cl)cc1Cl)NC(=O)c1ccc(OC)cc1	-18.7	7.3	9.0	53.3*	-7.7	3.7
CN(C)c1nc(Oc2ccc(=O)n(-c3ccccc3)n2)nc(N2CCOCC2)n1	nt	nt	nt	nt	nt	-4.6
COC(=O)[C@@]1(C)[C@H]2C(=O)N(Cc3ccccc3)C(=O)[C@H]2[C@H]2CN=C(SCc3ccc(C)cc3)N21	-14.9	2.0	1.0	-5.4	-11.5	9.6
CCOC(=O)c1c(C)n(C)c2ccc(OCC(O)CNC(CC)CO)cc12 (stereo not drawn)	13.7	nt	29.5	nt	nt	nt
N=c1n(CCN2CCCCC2)c2ccccc2n1CC(O)COc1ccccc1 (stereo not drawn)	42.0*	nt	0.6	nt	nt	nt
O=C(c1ccc(F)cc1)c1cc2ccccc2o1	nt	nt	nt	nt	nt	-0.9
CCCC#Cc1ccc([C@H]2[C@H]3CN(S(=O)(=O)Cc4ccccc4)CCCCN3[C@H]2CO)cc1	-21.2	1.5	12.8	-5.8	-12.9	-20.5
CS(=O)(=O)c1nc(S(=O)(=O)c2ccc(Cl)cc2)c(N2CCCCC2)s1	12.0	0.6	16.7	12.5	-2.0	1.0
CS(=O)c1nc(-c2ccc(Br)cc2)cc(-c2ccccc2)c1C#N (stereo not drawn)	-2.1	-0.3	97.3*	16.3	-6.3	-0.7
CCOC(=O)N1CCN(C(=O)C2CCN(C(=O)c3cc(OC)cc(OC)c3)CC2)CC1	-0.1	nt	-8.9	nt	nt	nt
COc1ccc(C(=O)c2ccc(Br)cc2)cc1	83.7*	nt	-2.9	nt	nt	0.0
COc1ccc(S(=O)(=O)Nc2ccc3c(c2)C(=O)N([C@@H](C)CO)C[C@H](C)[C@H](CN(C)CC2CC2)O3)cc1	6.6	-0.4	-14.7	2.6	15.9	3.2
COc1ccc(-c2nnn(CC(=O)NCc3ccccc3)n2)cc1OC	nt	nt	nt	nt	nt	-3.6
CN(C)CC#Cc1ccc([C@@H]2[C@@H](CO)N3CCCCN(C(=O)Nc4ccccc4F)C[C@@H]23)cc1	8.1	-1.1	-5.2	-15.8	53.6*	-12.7
CC(C)(C)NC(=O)C(C1CC1)n1c(=O)c(-c2cc3ccccc3[nH]2)nc2ccccc21 (stereo not drawn)	nt	-2.6	15.2	17.1	-31.1	nt
O=C(Cn1nnc(-c2ccccc2)n1)N=Nc1c(O)[nH]c2ccccc12	92.8*	nt	nt	nt	nt	nt
COc1ccc(-c2nnn(CC(=O)c3c[nH]c4ccccc34)n2)cc1OC	12.9	nt	-1.7	nt	nt	2.0
CC1=C(CO)C(=O)OC([C@@H](C)C2CC[C@H]3C4C[C@H]5O[C@]56[C@@H](O)C=CC(=O)[C@]6(C)C4CC[C@]23C)C1 (stereo partly drawn)	nt	-18.8	nt	64.3*	-1.7	-0.2
COc1ccc(S(=O)(=O)N2CCCCC2)cc1NC(=O)C1CC1C (stereo not drawn)	40.5*	-3.3	2.8	-1.4	-3.3	3.0
Cc1c(NC(=O)c2ccc(S(=O)(=O)N3CCOCC3)cc2)cccc1[N+](=O)[O-]	-13.9	1.9	-5.0	4.1	-11.1	-8.1
Cc1cc2ncc(-c3cccs3)nc2cc1C	-4.1	-4.4	71.2*	29.0	1.5	nt
Cc1ccc2nc(C(F)(F)F)c(C#N)c(N)c2c1	1.4	1.3	65.4*	10.8	-11.7	4.1
CCCCc1nc2n[nH]c(N)c2c2c1CCC2	nt	nt	nt	nt	nt	6.6
O=c1[nH]nc(N2CCOCC2)c(=O)[nH]1	13.3	0.4	0.1	1.2	-7.0	17.3
SMILES	INS-1E GSIS act	CFTR F508del cor	LGR2 antag	EWS-Fli block	RAD52 inh	RAD54 branch
O=C(Cc1coc(-c2ccc(F)cc2)n1)NC1CCCCC1	nt	nt	nt	nt	nt	7.1
COc1ccc(C#Cc2ccc([C@@H]3[C@@H](CO)N4CCCCN(Cc5ccccc5F)C[C@@H]34)cc2)cc1	95.3*	-4.7	-17.2	-0.2	-104.4	3.5
CN(C)c1ccc(NC(=O)CCn2c(=S)oc3ccccc32)cc1	-5.1	1.6	-76.4	-91.7	-6.1	nt
CC(=O)c1cccc(-c2ccnc3c2CC(C(=O)NCc2ccco2)O3)c1 (stereo not drawn)	-3.8	12.6*	-13.1	48.6	-10.2	-7.3
CC(=O)Oc1ccc(Cl)cc1/C=C/c1ccc2ccccc2n1	52.7*	nt	-77.0	nt	nt	nt
O=c1oc2ccccc2c(Nc2cc3ccccc3cc2O)c1[N+](=O)[O-]	-64.0	8.5*	nt	-46.1	2.0	nt
Cc1ccc(NC(=O)c2c(C)noc2C)cc1S(=O)(=O)N1CCOCC1	-3.3	9.9*	12.5	-9.1	-20.3	-4.2
COC(=O)c1ccc(CNC(=O)[C@@H]2CCCN2S(=O)(=O)c2ccccc2F)cc1	6.1	0.1	-3.7	3.4	-14.8	-12.5
CCc1nc2ccc(C(=O)NCCCN3CCCC3=O)cn2c1N(CCC(C)C)CCN(C)C	48.7*	2.2	-8.4	-5.1	-9.9	6.8
CCOC(=O)c1ccc(-c2c(-c3cc(OC)c(OC)c(OC)c3)noc2C)cc1F	8.0	16.2*	-29.2	2.7	-18.8	1.8
C=C(C)C1Cc2c(C)nn(-c3ccccn3)c2C1 (stereo not drawn)	nt	nt	nt	nt	nt	-7.3
Cc1cc(C(=O)Nc2ccc3c(c2)C(=O)N(C)[C@@H]2CC[C@H](CC(=O)NCc4ccc(-c5ccccc5)cc4)O[C@H]2CO3)no1	nt	nt	nt	56.7*	15.7	-3.0
COc1ccc(NC(=O)c2cc(S(=O)(=O)N3CCOCC3)ccc2C)cc1S(=O)(=O)N1CCOCC1	-7.1	10.3*	-7.3	-1.7	-7.9	-1.3
NC(=O)c1ccsc1NC(=O)COC(=O)CNC(=O)c1ccc(Cl)cc1	49.9*	-1.8	-6.1	9.9	-13.5	-0.5
O=C(c1cc(-c2ccncc2)nc2c(Cl)cccc12)N1CCN(c2ccccc2F)CC1	-3.7	13.8*	9.0	?	-13.3	-10.6
CN(C)c1ccc2c(c1)[C@H]1C[C@@H](CC(=O)NCc3ccc(Oc4ccccc4)cc3)O[C@@H](CO)[C@H]1O2	-2.7	1.7	27.0	17.9	17.3	-5.5
COc1ccc(C=CC(=O)c2ccc3cc(OC)c(OC)cc3c2)cc1OC	nt	5.2	-3.3	-6.5	-12.7	-4.0
O=C(Nc1cccc(C(F)(F)F)c1)c1cccc2c(-c3cccnc3)coc12	nt	nt	nt	nt	nt	-0.5
COC(=O)c1ccc(CN2C(=O)NC3(CCC(C)CC3)C2=O)o1 (stereo not drawn)	16.7	nt	2.8	nt	nt	-1.2
O=C(c1[nH]c(C(F)(F)F)nc1-c1ccccc1)N1CCN(c2ccccc2)CC1	-15.1	6.2	2.9	65.4*	-19.3	-10.7
Cc1cc(C(=O)COC(=O)Cc2c(F)cccc2Cl)c(C)n1C	nt	nt	nt	-6.6	5.4	9.9
